High-throughput results as filed in PubChem BioAssay.
KinaseGlo FLuc: Counterscreen for Luciferase (Kinase-Glo TM) Inhibition | Luciferin 4-monooxygenase (Photuris pensylvanica), Q27757 | Kinase-Glo luciferase, ATP luminescence, 8 min | Potency, µM (doses to about 38.3 µM), actives largely listed as inhibitors | hit rate 0.28% among 200,000 | AID 1379, 2008; active = well fitted inhibition curve with a large enough effect; inconclusive = small, poorly fitted or top-dose-only effect; note: nearly all actives have a fitted effect of over 60% in size
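Kinase-Glo luciferase light output from ATP and luciferin was measured with 10 uM ATP, within the enzyme's linear range. Buffer: 50 mM imidazole pH 7.2, 50 mM KCl, 7 mM MgCl2, 0.01% Tween 20, 0.05% BSA; luminescence read after 8 min at ambient temperature.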
KCNH2 3.1 block: qHTS for Inhibitors of KCHN2 3.1: Mutant qHTS; activity change, % (tested at about 1.8 µM); U2OS KCNH2 3.1, thallium flux FluxOr; stronger effect = lower value; hit rate 0.95% among 340,000; Potassium voltage-gated channel subfamily H member 2, brain isoform KCNH2 3.1 (human);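 active = maximum activity change below -70%; inconclusive = maximum activity change from -70% to -50%; inactive = maximum activity change above -50%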;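 note: thallium influx rate constant from kinetic fluorescence after stimulation buffer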
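Thallium flux read-out: FluxOr dye with Red40 quencher in HBSS/HEPES, 45 min at RT. Rate constants from kinetic reads were normalized to positive and negative DMSO controls. Cells: U2OS virally expressing the 3.1 isoform.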
KCNH2 WT inh: qHTS for Inhibitors of KCHN2 3.1: Wildtype qHTS; Voltage-gated inwardly rectifying potassium channel KCNH2 (Homo sapiens), Q12809; U2OS, BacMam KCNH2, thallium flux FluxOr; stronger effect = lower value; activity change, % at 1.84 µM; hit rate 0.37% among 340,000; AID 720551, 2013;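 active = maximum activity change below -70%; inconclusive = maximum activity change between -70% and -50%; inactive = maximum activity change above -50%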
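U2OS cells were transduced with wild-type KCNH2 virus (2.03 x 10^8 / mL) for 4 h at room temperature, then cultured overnight at 37 C. Thallium flux was read with FluxOr dye. Rate constants were normalized to DMSO controls.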
A number is an active result; . = inactive; ? = inconclusive; / = no result given; [ ] = dose if it differs, or a comment. Only some compounds are listed: those with a hit (about 1.2% of all), similar ones and a draw of the others.

SMILES	KinaseGlo FLuc	KCNH2 3.1 block	KCNH2 WT inh
Cc1ccc(Oc2ccc(S(=O)(=O)N3CCOCC3)cc2C(N)=O)cc1C	/	/	.
CN(CC(=O)Nc1ccc(Cl)c(C(F)(F)F)c1)C(=O)CCN1C(=O)C2CCCCC2C1=O (configuration not stated)	/	.	.
CC1CC(C)(C)NC(C)c2ccccc21 (configuration not stated)	/	.	.
COc1cc(C(=O)N(C)CC2CCN(CCc3cccc(C(F)(F)F)c3)CC2)ccc1C	/	-72	.
CCOc1ccccc1NC(=O)COC(=O)CC(C)(C)CC1=NS(=O)(=O)c2ccccc2N1	/	.	.
CCOc1ccc(CCNC(=O)c2cccs2)cc1OCC	/	-86	.
CCCCCCCNC(=O)C1(CC2CC(c3cccc(Br)c3)=NO2)CCN(C(=O)Cc2ccc(F)cc2)CC1 (configuration not stated)	/	.	.
CCCCn1c(N)c(N(CC(C)C)C(=O)C2=COCCO2)c(=O)[nH]c1=O	/	.	.
COc1ccc(-c2ccc3c(c2)S(=O)(=O)c2cccc(C(=O)NC4CCCC4)c2C3=O)cc1OC	/	.	.
Cc1ccsc1/C=N\NC(=O)c1n[nH]c2c1CCC2	7.08µM	.	.
CCCCN(C(=O)C1CCCO1)c1c(N)n(CC(C)C)c(=O)[nH]c1=O (configuration not stated)	/	.	.
COc1ccc(CCNC(=O)CSc2cc(=O)[nH]c(N)n2)cc1OC	.	.	.
O=C(O)c1cc(C2CC2)nn1-c1ccccc1	.	.	.
O=C(Cc1ccc(F)cc1)Nc1nnc(SCC(=O)N2CCCCC2)s1	.	.	.
NC(=O)Cn1nnc(-c2ccc(CN3CCCCC3)cc2)n1	.	-82.2	.
CN1CCN(C(=O)/C(=C/c2ccc(N(C)C)cc2)NC(=O)c2ccccc2)CC1	/	.	.
COc1ccc(C(CNC(=O)c2cc(S(=O)(=O)NCc3ccco3)ccc2C)N(C)C)cc1 (configuration not stated)	/	?	.
N/C(=N\OC(=O)c1ccc(Cl)cc1)c1ccccn1	6.31µM	.	.
C=CCC(=O)N1CCCC(CO)(Cc2ccc(F)cc2F)C1 (configuration not stated)	/	.	.
CC(C)CCC(CCN1CCOCC1)c1ccc2c(c1)OCO2 (configuration not stated)	.	-111.1	-115.5
COc1cc(NC(=O)C2=C(C)OCCS2)c(Cl)cc1C(=O)NCCN(C)C	/	.	.
CCc1nn2cc(-c3ccccc3)nc2s1	10µM	.	.
CN(NS(C)(=O)=O)c1c(C#N)c(C(F)(F)F)nn1C	.	.	.
COc1ccc(CCNC(=O)COC(=O)C23CC4CC(CC(C4)C2)C3)cc1	.	.	.
COc1cc(O)c(C(CCN2CCOCC2)c2ccc3c(c2)OCO3)c(OC)c1 (configuration not stated)	/	?	.
SMILES	KinaseGlo FLuc	KCNH2 3.1 block	KCNH2 WT inh
FC(F)(F)c1cccc(NC(=S)NC2CCCC2)c1	.	-106	.
Cn1c(SCC(=O)Nc2ccccc2Cl)nnc1C1CC1	/	.	.
O=C(c1ccc(C(F)(F)F)cc1)N1CCC(=O)N(C(COCc2ccc(C(F)(F)F)cc2)Cc2ccccc2)CC1 (configuration not stated)	.	-112	.
COc1ccc(CCNC(=O)CSc2ccc(-c3ccccc3)nn2)cc1OC	.	.	.
CC[C@@H](C)CN1C(=O)N[C@@H](c2ccccc2)C(C(=O)OC)=C1C	.[7.66 µM]	/	/
Cc1nc(SCC(=O)N2CCN(C(=O)c3cccs3)CC2)c2c(C)c(C)sc2n1	/	.	.
CCN(CC)c1ccc(NC(=O)CN2CCN(CC(=O)Nc3ccc(OC)cc3)CC2)cc1	/	-86	.
O=C(NCCCn1ccnc1)/C(=C/c1cccs1)NC(=O)c1ccco1	.	.	.
CCOCCCN(C)C1CCN(C(=O)c2oc3ccccc3c2NC(=O)c2ccc([N+](=O)[O-])cc2)CC1	/	-82	-122
Cc1ccc(NC(=O)c2nc[nH]c2C(=O)N(C)CCO)cc1	/	.	.
N#CC(C#N)=C1C=C2C=C(N3CCCCC3)CCC2CC1 (configuration not stated)	.	-89	?
CCn1c(N2CCN(S(=O)(=O)c3ccc(Cl)cc3)CC2)nc2ccccc21	.	.	.
CCCCSc1nc2c(cnn2-c2ccc(C)c(C)c2)c(=O)[nH]1	.	.	.
COCCN1CCN(C(=O)C2CCC(=O)N(Cc3ccccc3OC)C2)CC1 (configuration not stated)	/	/	.
O=C(NCc1ccc2c(c1)OCO2)Nc1ccc(F)cc1	/	.	.
CN(C)c1oc(/C=C/c2ccccc2)nc1C#N	.	.	-261.8
Cc1cc(-c2ccc(C)c(S(=O)(=O)N3CCN(c4ccccn4)CC3)c2)on1	/	.	.
COc1ccc(N2CCN(C(=O)CNC(=O)c3ccc4ccccc4c3)CC2)cc1	/	.	.
Cn1c(=O)c(/C=C/c2ccccc2)nc2ccccc21	.	.	.
O=C(CCCN1CCC(C(=O)c2ccc(F)cc2)CC1)c1ccc(F)cc1	/	-103.3	-74.1
CCCCCCSc1cc(-c2nc3cc(C)ccn3c2NCCCC)ccc1OC	/	-110.6	-80.3
Cc1ccc(Cn2cc(/C=N/NC(=O)Cc3nnc(NC(=O)c4ccc(C)cc4)s3)c3ccccc32)cc1	.	.	.
COc1ccccc1/C=C/C(=O)NCc1cccnc1	.	-100.6	.
COc1ccc(-c2[nH]ncc2CN2CCC(C(=O)c3ccc(F)cc3)CC2)cc1	/	-93	.
Cc1cccc(N(Cc2ccccc2)C(=O)CSC(C)C(=O)Nc2cc(C)on2)c1 (configuration not stated)	/	.	.
SMILES	KinaseGlo FLuc	KCNH2 3.1 block	KCNH2 WT inh
CCOC(=O)C1CCCN(Cc2c(C(=O)N3CCCCC3)nc3c(C)cccn23)C1 (configuration not stated)	/	.	.
Cc1noc(C)c1COc1ccccc1C(=O)NNC(=O)c1ccccc1	/	.	.
COc1ccc(/C=C/C(=O)c2ccccn2)cc1	3.98µM	.	.
N=c1c2c(-c3ccccc3)c(-c3ccccc3)n(Cc3ccco3)c2ncn1CCCn1ccnc1	.	-71	.
CCC(Cc1ccccc1)NC(=O)Cn1ncc2ccsc2c1=O (configuration not stated)	.	-110	.
CSc1cccc(CN2CCCC(CNC(=O)c3ccc(F)cc3)C2)c1 (configuration not stated)	.	.	.
CCNC(=S)N/N=C/c1sc(N2CCCCC2)nc1-c1cccs1	11.2µM	.	.
Cc1ccc2cc(CN(c3ccccc3C)S(=O)(=O)c3ccccc3)c(=O)[nH]c2c1	/	.	.
N#CC1C(=O)c2ccccc2C1c1ccccc1 (configuration not stated)	/	.	.
CN(C)N1C(=O)CC(C)(c2ccc([N+](=O)[O-])cc2)C1=O (configuration not stated)	/	.	.
CCOc1ccccc1NC(=O)C(c1ccccc1)N1CCN(CC(=O)N2CCOCC2)CC1 (configuration not stated)	/	-82.9	.
